Shown are actives, neighbours in structure and some others; about 2.2% of the full set was active somewhere.
LGR2 antag: Drosophila LGR2 receptor signaling inhibition. inhibition, % at 9.99 µM. 380,000 compounds, 0.35% hits. HEK293 LGR2, CRE-luciferase, bursicon-stimulated, 4 h. AID 720647;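 active = drop in luminescence signal, shown as inhibition above about 50% in the replicate tests, limit read from the data, passing the limit was not always enough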;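 note: agonist challenge used bursicon conditioned medium at about half maximal strength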
TROY NFkB inh: inhibitors of TROY-dependent NF-kB signaling; AID 1347056; 360,000 compounds, 0.98% hits; Q293 LMP1-TROYcd NF-kB luciferase reporter, 4 h; inhibition, % at 10 µM;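 active = compounds whose plate-normalised and pattern-corrected inhibition of the luciferase reporter signal at the single screening dose is 50% or more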
TWEAK Fn14 block: TWEAK-Fn14 signaling inhibition | TWEAK-stimulated Fn14 reporter cells, luciferase luminescence, 8 h | inhibition, % at 10 µM | 360,000 compounds, 2% hits | AID 1159606; in the data active = inhibition above about 50%
HSP90 refold inh: inhibitors of HSP90 luciferase refolding in rabbit reticulocyte lysate; luciferase refolding luminescence, 3 h; inhibition, % at 5.6 µM; 290,000 compounds, 0.91% hits; AID 1789;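 active = inhibition above the screen-wide mean plus 3 SD, computed separately per campaign, cut at about 16% in these data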;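 note: 0% = DMSO wells and 100% = 60 µM geldanamycin wells; inhibitors lower the luminescence because luciferase stays unfolded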
An asterisk follows results filed as active; ? = inconclusive; · = not tested or not shown; ! = a repeat was not active.

SMILES | LGR2 antag | TROY NFkB inh | TWEAK Fn14 block | HSP90 refold inh
COc1cccc(C(=O)N2C[C@H]3[C@@H](c4ccccc42)[C@@H](CO)N3C(=O)NC(C)C)c1 | 9 | · | · | ·
O=C(Nc1ccc(Cl)c(Cl)c1)Nc1ccccc1C(=O)O | 39 | 38 | 45 | 18*
CCOC(=O)c1c(C)[nH]c(C(=O)OCC(=O)Nc2cc(Cl)ccc2OC)c1C | · | 18 | -15 | 6
C/C=C/c1ccc([C@@H]2[C@H](CO)N(C(C)=O)[C@H]2CNC(=O)c2ccncc2)cc1 | 2 | · | · | ·
c1ccc2c(c1)c1ccccc1n2CN1CCOCC1 | · | · | 75* | 3
Oc1ccc(/C=N/Nc2nc(-c3ccc(Cl)cc3)cc(C(F)(F)F)n2)cc1 | · | 45 | 79* | 5
O=C(c1ccc(S(=O)(=O)c2ccccc2Cl)c([N+](=O)[O-])c1)N1CCCCCC1 | 4 | 25 | 66* | 2
Cc1noc(C)c1C(=O)OCC(=O)c1c[nH]c2ccccc12 | · | -27 | 6 | -1
NC1=NS(=O)(=O)NC1c1cccc(F)c1 (stereo not given) | · | 3 | -3 | -2
C(=C\c1ccccc1)/CN1CCN(C(c2cc3ccccc3o2)c2nnnn2-c2ccc3c(c2)OCCO3)CC1 (stereo not given) | -4 | 0 | 69* | ·
CC(=O)OC1CCC2(C)C(CCC3C4CC=C(C(C)=O)C4(C)OC(=O)CC32)C1 (stereo not given) | 107* | 43 | 102* | ·
C(=NN1CCCCCC1)c1cccc2ccccc12 | · | 21 | 14 | ·
CN(C)C(=O)CSc1ncccc1-c1nc2ccccc2[nH]1 | -28 | -32 | 11 | -4
C[C@@]12C(C[C@H](O)[C@@]34C[C@@H](CCC13)[C@@H](CO)C4=O)[C@](C)(C(=O)O)CC[C@@H]2O (stereo not given in full) | -14 | 16 | 16 | ·
Cc1nc2ccc(NC(=O)c3cccc(S(=O)(=O)N(C)c4ccccc4)c3)cc2s1 | · | 60* | 72* | 1
Cc1ccc2nc(-c3ccc(NC(=O)CSc4nc(N)cc(=O)[nH]4)cc3)sc2c1 | -36 | -19 | -7 | -2
CCCCCCOC(=O)CCc1c(C)nc(N)[nH]c1=O | -10 | · | -8 | 7
Cc1cc(C(C#N)c2ccc(Cl)cc2)c(Cl)cc1NC(=O)c1cc(I)cc(I)c1O (stereo not given) | · | 70* | 24 | ·
CC(=O)N1[C@H](CO)[C@H](c2ccccc2)C12CN(C(=O)c1cnccn1)C2 | 9 | · | · | ·
FC(F)(F)c1cccc(CC2CN(Cc3ccccc3)Cc3ccccc3N2c2cc(Cl)cc(Cl)c2)c1 (stereo not given) | 102* | 35 | 91* | ·
CCC(=O)c1ccc(OCC(=O)Nc2cccc(S(=O)(=O)N3CCCCCC3)c2)cc1 | 10 | 31 | 54* | ·
C[C@H]1CN([C@@H](C)CO)C(=O)Cc2cc(NC(=O)Cc3cn(C)c4ccccc34)ccc2O[C@@H]1CN(C)S(=O)(=O)c1cccs1 | 20 | · | · | ·
O=C1NC[C@H](c2ccccc2)OC(=O)[C@@H](Cc2ccc(F)cc2)C/C=C\C[C@H]1CC(=O)N(CCO)Cc1ccccc1 | 61* | 22 | 43 | ·
Cc1ccc(O)c(-c2[nH]ncc2C(=O)c2ccc(Cl)cc2)c1 | 11 | -4 | 34 | -1
Cc1ccccc1Cn1nnc(-c2ccc(C(=O)O)cc2)n1 | 21 | -9 | -14 | 1
SMILES | LGR2 antag | TROY NFkB inh | TWEAK Fn14 block | HSP90 refold inh
COC(=O)c1ccc(NC(=O)Nc2ccc([N+](=O)[O-])cc2)cc1 | 13 | 50* | 20 | -1
COC(=O)c1cccc(NC(=O)c2cc3ccccc3o2)c1 | · | 69* | 102* | 16
C[C@H](CO)N1C[C@H](C)[C@H](CN(C)C(=O)c2cnccn2)Oc2ncc(/C=C/c3ccccc3)cc2C1=O | 3 | · | · | ·
Cc1cc(C)c(C#N)c(Sc2nc(C)c([N+](=O)[O-])c(C)c2C#N)n1 | ? | 49 | 82* | ·
O=C(COc1ccc(Cl)cc1)Nc1nc(-c2ccc(S(=O)(=O)N3CCOCC3)cc2)cs1 | · | 47 | 71* | 0
Cc1noc(C)c1COC(=O)c1cccc(S(=O)(=O)N2c3ccccc3CC2C)c1 (stereo not given) | · | 19 | 53* | 6
S=C(NCCCNC(=S)Nc1ccccc1)Nc1ccccc1 | 1 | 1 | 18 | 3
NNc1nc2c(F)cccc2s1 | -16 | 68* | 62* | 6
COc1ccccc1CNc1nc(NCc2ccccc2OC)c2sccc2n1 | 31 | 57* | 42 | ·
O=C1c2ccccc2CN1c1ccccc1 | -31 | -54 | -25 | 0
COC(=O)C12OCC34C(CC5C(C)=C(O)C(=O)CC5(C)C3C(O)C1O)OC(=O)C(OC(=O)C=C(C)C)C24 (stereo not given) | 100* | 85* | 95* | ·
CCc1nnc(NC(=O)CCC(=O)N2CCN(Cc3ccccc3)CC2)s1 | · | 9 | -3 | 1
CCN(CC)S(=O)(=O)c1cc(NC(=O)c2ccc3c(c2)NC(=O)C(C)S3)ccc1C (stereo not given) | 8 | 67* | 89* | ·
Clc1ccc(Cn2cc(/C=N/n3cnnc3)c3ccccc32)c(Cl)c1 | · | 46 | 54* | -1
COc1ccc(/C=N/Nc2cc(C)nc3ccc(OC)cc23)c(OC)c1 | 103* | 82* | 86* | 0
CCOc1ccc(Br)cc1C1C(C(=O)OC)=C(N)Oc2cc(N(C)C)ccc21 (stereo not given) | · | 5 | 53* | -7
O=C(Nc1ccc(Cl)cc1Cl)NC1CCN(S(=O)(=O)c2ccc(F)cc2)CC1 | -3 | 52* | -16 | -3
Cc1ccc(Cl)cc1N1CCN(C(=O)c2cc3c(=O)[nH]c4ccccc4c3n2C)CC1 | 64* | -5 | -15 | 1
N#Cc1ccc(-c2ccc(C3[C@@H]4CN(C(=O)C5CCC5)C[C@H]3N4)cc2)cc1 (stereo not given in full) | 70*! | · | · | ·
CC=Cc1ccc2n(c1=O)C[C@H]1[C@H](CO)[C@@H](C(=O)NCCc3ccncc3)[C@@H]2N1CCC(F)(F)F (mixture of isomers) | 14 | · | · | ·
CN(C)S(=O)(=O)c1cccc(NC(=O)COc2ccccc2C(=O)Nc2ccccc2)c1 | 45* | 39 | 51* | ·
NC(=O)[C@H]1CC2(CC(c3cccc(NC(=O)COc4ccc(Cl)cc4)c3)=NO2)CN1C(=O)Cc1ccc([N+](=O)[O-])cc1 (stereo not given in full) | 25 | 29 | 65* | ·
Nc1ccc(-c2ncc(-c3ccccc3)o2)cc1 | -16 | 34 | 68* | 7
CO[C@H]1CN(C)C(=O)c2cc(NC(=O)C3CCC3)ccc2OC[C@@H](C)N(C)C[C@H]1C | 8 | · | · | ·
CN1C(=O)c2cc(NC(=O)c3ccc(F)c(F)c3)ccc2OC[C@@H]2O[C@H](CC(=O)N[C@H]3CCN(Cc4ccccc4)C3)CC[C@@H]21 | 14 | · | · | ·
SMILES | LGR2 antag | TROY NFkB inh | TWEAK Fn14 block | HSP90 refold inh
C[C@@H]1CCCCO[C@@H](CN(C)S(C)(=O)=O)[C@H](C)CN([C@@H](C)CO)C(=O)c2cc(NC(=O)CCC(F)(F)F)ccc2O1 | 15 | · | · | ·
O=C(O)C1CCC(CNCc2ccccc2Cl)CC1 (stereo not given) | 0 | 6 | 56* | 0
COc1ccc(S(=O)(=O)Nc2ccc(O)c(Sc3ncn[nH]3)c2)cc1 | · | 0 | 8 | 2
COCC(=O)N[C@@H]1CC[C@@H](CC(=O)N2CCCCC2)O[C@H]1CO | 5 | · | · | ·
CC(C)C#Cc1cnc2c(c1)C(=O)N([C@H](C)CO)C[C@@H](C)[C@H](CN(C)C(=O)c1cccc(F)c1)O2 | 1 | · | · | ·
Cn1c(=O)c2c(ncn2CCC(=O)N/N=C/c2ccccc2)n(C)c1=O | 3 | -1 | 1 | 3
C[C@H](CO)N1C[C@H](C)[C@H](CN(C)S(=O)(=O)c2cn(C)cn2)Oc2ccc(NC(=O)CCCCCC(=O)Nc3ccccc3N)cc2CC1=O | -2 | · | · | ·

From PubChem
